In PubChem BioAssay (NCATS):
Where “and” joins values, the source holds several entries; their conditions need not be identical. Identical values can stand only once. Records with an inconclusive call do not appear. A call without a number means that no potency is given here. The source holds several records for some structures; these can differ, active in one and inactive in another. Calls of active or inactive are those of the source. Unless noted, the call rests on the fitted dose curve; in most records, active means well fitted curve in the direction sought with a large enough effect; inconclusive means small, poorly fitted or top-dose-only effect, or another doubt; inactive means no such curve, though single readings can be large; an effect the other way counts as inactive or inconclusive.

Columns and labels:
[1] = qHTS for Inhibitors of Plasmodium falciparum (DD2) proliferation (AID 504314);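 further: parasite DNA measured by SYBR Green fluorescence after red cell lysis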; details: P. falciparum Dd2 in erythrocytes, SYBR Green growth, 72 h; series mostly up to 6.11 µM
How it was run: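 Infected RBCs, 0.3% parasitemia, 2.5% Hct; compound 72 h, 37C/5% CO2; lyse + SYBR Green I, RT overnight, dark; read ex485/em535; normalize to DMSO and artemisinin 0.29 uM.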

[2] = qHTS for Inhibitors of Plasmodium falciparum (7G8) proliferation (AID 504316); further: nearly all actives have a fitted effect of over 65% in size; details: P. falciparum 7G8 in erythrocytes, SYBR Green DNA, 72 h; series mostly up to 6.7 µM
How it was run: (§1)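 Erythrocytes infected with P. falciparum line (0.3% parasitemia, 2.5% hematocrit final) incubated with compounds 72 h at 37 °C, 5% CO2; SYBR Green lysis buffer added, fluorescence read next day. Normalized to 0.29 uM artemisinin and DMSO.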

[3] = qHTS for Inhibitors of Plasmodium falciparum (HB3) proliferation (AID 504318); further: nearly all actives have a fitted effect of over 60% in size; details: P. falciparum HB3 in erythrocytes, SYBR Green DNA, 72 h; series mostly up to 7.21 µM
How it was run: as §1

[4] = qHTS for Inhibitors of Plasmodium falciparum (CP250) proliferation (AID 504320); details: P. falciparum CP250 in erythrocytes, SYBR Green DNA, 72 h; series mostly up to 6.7 µM
How it was run: as §1

[5] = molecular target: Atrial natriuretic peptide receptor 1 (Homo sapiens) (UniProt P16066); experiment: Natriuretic polypeptide receptor (hNpr1) antagonism - Pilot CMLD screen (AID 1347052; calls by dose curve;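 further: cGMP level read as GloSensor luciferase luminescence after agonist stimulation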; further: potency means the concentration at half of the fitted maximal effect); details: HEK293 hNpr1 GloSensor cGMP luminescence, ANP-stimulated; series mostly up to 9.22 µM
Chain of Atrial natriuretic peptide receptor 1 (Homo sapiens) (P16066 whole entry, looked up): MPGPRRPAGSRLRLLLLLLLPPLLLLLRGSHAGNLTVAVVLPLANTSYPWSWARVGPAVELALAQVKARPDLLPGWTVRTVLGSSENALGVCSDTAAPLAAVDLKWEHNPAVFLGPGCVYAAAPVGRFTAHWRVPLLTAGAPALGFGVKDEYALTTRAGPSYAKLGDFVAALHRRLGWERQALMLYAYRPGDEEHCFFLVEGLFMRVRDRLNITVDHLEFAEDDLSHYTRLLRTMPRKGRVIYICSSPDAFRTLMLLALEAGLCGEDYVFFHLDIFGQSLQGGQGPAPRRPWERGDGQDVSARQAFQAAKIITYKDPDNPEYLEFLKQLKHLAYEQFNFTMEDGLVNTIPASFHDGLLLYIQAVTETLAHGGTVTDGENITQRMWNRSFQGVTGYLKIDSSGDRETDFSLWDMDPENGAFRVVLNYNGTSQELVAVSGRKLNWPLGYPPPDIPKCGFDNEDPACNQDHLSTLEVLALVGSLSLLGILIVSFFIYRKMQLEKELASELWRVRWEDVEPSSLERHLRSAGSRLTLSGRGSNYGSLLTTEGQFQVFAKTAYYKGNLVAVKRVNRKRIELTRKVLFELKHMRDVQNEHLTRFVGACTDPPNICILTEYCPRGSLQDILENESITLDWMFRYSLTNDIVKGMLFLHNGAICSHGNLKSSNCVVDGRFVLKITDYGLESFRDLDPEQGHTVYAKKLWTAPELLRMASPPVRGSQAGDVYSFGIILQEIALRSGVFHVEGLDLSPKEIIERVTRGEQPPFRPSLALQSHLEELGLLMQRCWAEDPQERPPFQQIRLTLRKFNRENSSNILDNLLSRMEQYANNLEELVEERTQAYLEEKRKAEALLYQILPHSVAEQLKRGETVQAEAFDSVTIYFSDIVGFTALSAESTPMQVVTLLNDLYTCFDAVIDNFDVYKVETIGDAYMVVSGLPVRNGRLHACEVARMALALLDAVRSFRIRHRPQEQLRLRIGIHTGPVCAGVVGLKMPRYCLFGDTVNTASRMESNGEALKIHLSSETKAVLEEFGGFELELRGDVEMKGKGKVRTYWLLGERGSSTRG

Row | SMILES | Potency [1] | Potency [2] | Potency [3] | Potency [4] | Potency [5] | activity, negative = inhibition [1]
1 | COc1ccc(OC)c(-c2ccccc2C=NNS(=O)(=O)c2ccc(C)cc2)c1 | inactive | inactive | inactive | inactive | inactive | 
2 | CCCCCCCC1=CC2=C(Cl)C(=O)C(C)(OC(C)=O)C(=O)C2=CO1 (centres undefined) | inactive | inactive | inactive | inactive | inactive | 
3 | COC(=O)[C@H](Cc1ccccc1)NC(=O)O[C@@H]1C(=O)c2cc(OC)ccc2O[C@H]1c1ccc(OC)c(Br)c1 | inactive | inactive | inactive | inactive | inactive | 
4 | CC1(OC(=O)c2cccs2)C(=O)C=C2C=C(c3ccsc3)OC=C2C1=O (centres undefined) | inactive | inactive | inactive | inactive | inactive | 
5 | CC(C)(C)Nc1oc(-c2ccccc2)nc1-c1ccccc1F | inactive | inactive | inactive | inactive | inactive | 
6 | CCN1C(=NCc2ccc(OC)cc2)NC(c2cccc(F)c2)C(C(=O)OC)=C1C (centres undefined) | inactive | inactive | inactive | inactive | inactive | 
7 | CCN(CC)CCCN1C(=O)C2=C(C1=O)C1N(C)c3ccccc3[C@@]13C[C@@H](CO)N(C(=O)CCC(=O)OC)C3=N2 (some centres undefined) | inactive | inactive | inactive | inactive | inactive | 
8 | COC(=O)C(C(=O)OC)c1ccccc1[N+](=O)[O-] | inactive | inactive | inactive | inactive | inactive | 
9 | CCOC(=O)CN1C(=O)NC(c2cccc(C(F)(F)F)c2)C(C(=O)OC)=C1C (centres undefined) | inactive | inactive | inactive | inactive | inactive | 
10 | COC(=O)C1=C(C)N(Cc2ccccc2)C(=NCCc2c[nH]c3ccccc23)NC1c1ccc(Br)cc1 (centres undefined) | inactive | inactive | inactive | inactive | inactive | 
11 | C=CCN(C)C1=NC(c2ccccc2)C(C(=O)OC)=C(C)N1CCOC (centres undefined) | inactive | inactive | inactive | inactive | inactive | 
12 | CC(=O)C1=C(C)N(Cc2ccccc2)C(=O)NC1c1cccc(C(F)(F)F)c1 (centres undefined) | inactive | inactive | inactive | inactive | inactive | 
13 | CCN1C(=NCc2ccco2)N[C@@H](c2ccccc2)[C@H](C(=O)OC)[C@H]1C | inactive | inactive | inactive | inactive | inactive | 
14 | C=CCOC(=O)N[C@H](C(C(=O)OC)=C(C)NCc1ccccc1)c1cccc(C(F)(F)F)c1 | inactive | inactive | inactive | inactive | inactive and 1.33 µM (active) | 
15 | CC(=O)OC[C@H]1O[C@@H](ON=C(C)CCN2CCCCc3nc(C)c(C)cc32)[C@H](OC(C)=O)[C@@H](OC(C)=O)[C@H]1OC(C)=O | inactive | inactive | inactive | inactive | inactive | 
16 | COC(=O)C1=C(C(=O)OC)[C@@H]2N(Cc3ccccc3)c3ccccc3[C@@]23C[C@@H](C(=O)OC)N(C(=O)c2cc(C)oc2C)C3=N1 | inactive | inactive | inactive | inactive | inactive | 

Row | SMILES | Potency [1] | Potency [2] | Potency [3] | Potency [4] | Potency [5] | activity, negative = inhibition [1]
17 | COC(=O)CCCC1=CC2=C(c3ccccc3)C(=O)C(C)(OC(=O)C3CCCC3)C(=O)C2=CN1Cc1ccco1 (centres undefined) | inactive | inactive | inactive | inactive | inactive | 
18 | COC(=O)C1=C(C(=O)OC)[C@@H]2N(C)c3ccccc3[C@@]23C[C@@H](C(=O)OC)N(C(=O)c2cc(C)oc2C)C3=N1 | inactive | inactive | inactive | inactive | inactive | 
19 | O=C(NN=C1C[C@@H](O)[C@H](O)[C@H]2[C@@H]3C(=O)N(c4cccc(Oc5ccccc5)c4)C(=O)[C@@H]3CC[C@H]12)OCc1ccccc1 | inactive | inactive | inactive | inactive | inactive | 
20 | CCCCCCCC#Cc1ccccc1C=NS(=O)c1ccc(C)cc1 (centres undefined) | inactive | inactive | inactive | inactive | inactive | 
21 | CC(CCC(=O)OC[C@H]1O[C@H](C#Cc2ccccc2)C=C[C@H]1Oc1ccc(C)cc1)=NOC[C@@H](O)COCc1ccco1 | inactive | inactive | inactive | inactive | inactive | 
22 | C[C@H]1COc2c(N3CCN(C)CC3)c(F)cc3c(=O)c(C(=O)NCc4ccco4)cn1c23 | inactive | inactive | inactive | inactive | inactive | 
23 | COC(=O)N[C@@H](CCc1ccccc1)[C@]1(C(=O)OC)CCCC1=O | inactive | inactive | inactive | inactive | inactive | 
24 | CCOC(=O)C1=C(CCl)NC(=O)N(C(C)=O)C1c1ccccc1 (centres undefined) | inactive | inactive | inactive | inactive | inactive | 
25 | COc1ccc(COC(=O)NN=C2C[C@@H](O)[C@@H](O)[C@@H]3[C@H]4C(=O)N(c5cccc(Oc6ccccc6)c5)C(=O)[C@@H]4CC[C@H]23)cc1 | inactive | inactive | inactive | inactive | inactive | 
26 | COC(=O)[C@H](Cc1ccccc1)NC(=O)O[C@H]1C(=O)c2ccc(OC)cc2O[C@@H]1c1ccc2c(c1)OCO2 | inactive | inactive | inactive | inactive | inactive | 
27 | CCOC(=O)NN=Cc1ccccc1-c1cc(OC)ccc1OC | inactive | inactive | inactive | inactive | inactive | 
28 | COc1ccc2c(c1)C(NC(=O)C(F)(F)F)CC21CCCCC1 (centres undefined) | inactive | inactive | inactive | inactive | inactive | 
29 | CC1(OC(=O)C2CCCC2)C(=O)C=C2C=C(c3ccsc3)N(CC3CC3)C=C2C1=O (centres undefined) |  | inactive |  | inactive | inactive | -6.74% [at 1.12 µM] (inactive)
30 | CCN1C(=S)NC(c2ccccc2)C(C(=O)OC)=C1C (centres undefined) | inactive | inactive | inactive | inactive | inactive | 
31 | C=CCC12OC3(OC)CC1[C@H](C)[C@@H](c1ccccc1)C2[C@]3(O)CC=C (some centres undefined) | inactive | inactive | inactive | inactive | inactive | 
32 | COC(=O)CC=C[C@@H](C)[C@H](NC(=O)OCC(Cl)(Cl)Cl)c1ccc2ccccc2c1 | inactive | inactive | inactive | inactive | inactive | 
